# Reference: PubChem BioAssay (Tox21)
# Unmarked numbers belong to inactive results. The source made the active and inactive calls. Calls follow the shape of the full dose curve.
# Test: qHTS assay to identify small molecule agonists of the sonic hedgehog signaling (Shh) pathway (AID 1259368);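 also: NIH/3T3-derived 3T3Gli1-Luc cells carrying a stable Gli1-driven firefly luciferase reporter; nearly all actives have a fitted effect of over 15% in size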
# Settings: NIH/3T3 Gli1-Luc reporter, luciferase, 24 h, hits give high values; series mostly up to 92.4 µM
# Excerpt: National Center for Advancing Translational Sciences [NCATS]
# NIH Chemical Genomics Center [NCGC]
# U.S. Environmental Protection Agency [EPA]
# National Institutes of Environmental Health Sciences [NIEHS]
# National Toxicology Program [NTP]
# The sonic hedgehog (Shh) pathway is essential for normal embryonic development. Dysregulation of the Shh pathway can cause severe developmental defects in organs. Therefore chemicals that interfere with the pathway are potential developmental toxicants. A cell line designated 3T3Gli1-Luc (DMB/OARSA/CFSAN/FDA, Laurel, MD), a NIH/3T3 derived clone containing stably integrated Gli1-Luc reporter is used to detect chemical interference of the Shh pathway, by changes in the expression of the firefly Luc gene under the control of the Gli1 transcriptional response element. This cell line was used to screen Tox21 libraries for identifying and prioritizing the potential developmental toxicants that interfere Shh pathway.
# 3T3 Gli1-Luc cells were dispensed at 2,000 per well in 5uL of culture medium into white solid bottom 1536-well plates (Greiner Bio-One, Monroe, NC) using a Multidrop Combi (Thermo Scientific, Waltham, MA) dispenser. The assay plates were incubated at 37 C and 5% CO2 for 4hr, and then 23nL of compounds dissolved in DMSO and positive control were transferred using a Pintool station (Wako, San Diego, CA). The assay plates were incubated at 37C and 5% CO2 for 24hr. For luciferase read, 4uL of Amplite Luciferase reporter gene assay reagent (AAT Bioquest, Inc. Sunnyvale, CA) was added to each well of the assay plates using Flying Reagent Dispenser (FRD, Aurora Discovery, San Diego, CA) and incubated at room temperature for 30min. The luminescence signal was measured using a ViewLux plate reader (Perkin Elmer, Shelton, CT).
# % is scaled to controls: 0 for no effect and ±100 for the full control effect.
Compound,outcome,activity change
COc1ccc(Cl)cc1C,inactive,
Cc1ccc(N)nc1,inactive,
CC1=C(O)C(=O)CO1,inactive,
CC(O)CCCCn1c(=O)c2c(ncn2C)n(C)c1=O (stereo not given),inactive,
Clc1ccc2c(c1)Nc1ccccc1S2,inactive,
Cc1ccc2ccccc2n1,inactive,
CCO/C=C1\N=C(c2ccccc2)OC1=O,inactive,
CC1(C)C(=O)C(C)(C)C1=O,inactive,
CC(=O)SCC(CC(=O)c1ccc(C)cc1)C(=O)O (stereo not given),inactive,
COc1ccccc1N1CCN(CC(O)COc2cc(OC)c(OC)c(OC)c2)CC1 (stereo not given),inactive,
BrCCOc1ccccc1,inactive,
CCOC(=O)CC,inactive,
COCc1nnc(-c2ccc[n+]([O-])c2)n1-c1c(Cl)c(Cl)cc2[nH]c(=O)c(=O)[nH]c12,inactive,
CC(C)(C)C(=O)CC(=O)C(C)(C)C,inactive,
O=C(O)COc1ccc2ccccc2c1,inactive,
CC(C)(O)CCCC1=CCC(C=O)CC1 (stereo not given),inactive,
Cc1ccc(OC(=O)CC(C)C)cc1,inactive,
CN(C)CCC[C@@]1(c2ccc(F)cc2)OCc2cc(C#N)ccc21,inactive,
COC(=O)C(c1ccccc1Cl)N1CCc2sccc2C1 (stereo not given),inactive,
C=CCON/C(CCC)=C1\C(=O)CC(C)(C)C(C(=O)OC)=C1O,inactive,

Compound,outcome,activity change
Cc1ccc(Br)cc1,inactive,
C/C=C(\C)C(=O)OC/C=C(\C)CCC=C(C)C,inactive,
CC(C)(C)OC(=O)c1ccccc1C(=O)O,inactive,
C=COCCCCO,inactive,
CCCC(=O)CC,inactive,
Cc1ccc(O)c([N+](=O)[O-])c1,inactive,
CC/C=C\CCOC(=O)c1ccccc1,inactive,
CCCCC(CC)CCC(CC(C)C)OS(=O)(=O)O (stereo not given),inactive,
CCC(=O)OCCOc1ccccc1,inactive,
CCC(C)SSC(C)CC (stereo not given),inactive,
C=C(C)C(=O)OCCCC,inactive,
CC(CN1CC(=O)NC(=O)C1)N1CC(=O)NC(=O)C1 (stereo not given),inactive,
CC(C)C[P+](C)(CC(C)C)CC(C)C,inactive,
CNC(C)=O,inactive,
Cc1cc(N)no1,inactive,
CCCCCCCCCCCCCC(=O)OCC,inactive,
O=CN1CCCCC1,inactive,
CN(C)CCc1c[nH]c2ccc(CS(=O)(=O)N3CCCC3)cc12,inactive,
N=C(N)N1CCc2ccccc2C1,,0.863% [at 8.39 µM]
CCCCCCCOC(C)=O,inactive,
